In the library only some 2.3% were active in any assay of this set; here they are far more common.
M1 ag: human M1 muscarinic receptor agonism. P11229. CHO-K1 hM1, Fluo-8 calcium fluorescence, agonist mode; 0% DMSO, 100% acetylcholine EC100. activation, % at 3 µM. hit rate 0.33% among 360,000. AID 588814;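 active = activation above the run's mean compound activation plus 3 SD, cut at about 16% in these data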;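 note: peak over basal fluorescence ratio within a 140 s kinetic read after compound addition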
Target sequence (P11229 whole entry, looked up): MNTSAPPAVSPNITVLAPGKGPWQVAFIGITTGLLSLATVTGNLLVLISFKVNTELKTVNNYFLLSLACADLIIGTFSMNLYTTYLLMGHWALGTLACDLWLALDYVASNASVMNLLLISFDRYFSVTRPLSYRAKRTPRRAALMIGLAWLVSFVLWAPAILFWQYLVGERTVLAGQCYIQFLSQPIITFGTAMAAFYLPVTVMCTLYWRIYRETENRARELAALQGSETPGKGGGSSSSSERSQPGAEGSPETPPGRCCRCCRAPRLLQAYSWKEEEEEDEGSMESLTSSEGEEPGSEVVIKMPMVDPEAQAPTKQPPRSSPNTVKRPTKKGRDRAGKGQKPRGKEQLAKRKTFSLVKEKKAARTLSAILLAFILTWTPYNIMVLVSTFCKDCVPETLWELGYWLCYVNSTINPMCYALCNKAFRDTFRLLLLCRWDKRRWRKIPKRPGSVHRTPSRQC
M1 PAM: positive allosteric modulators of human M1 muscarinic receptor. P11229. hit rate 0.088% among 360,000. CHO-K1 hM1, Fluo-8 calcium fluorescence, ACh EC20; 0% = ACh EC20, 100% = maximal ACh. activation, % at 3 µM; in the data active = activation above about 19%, passing the limit was not always enough
CHO-K1 Ca ag: M1 agonist counterscreen hit in parental CHO-K1 cells | activation, % at 3 µM | hit rate 0.48% among 360,000 | AID 602248 | Fluo-8 calcium fluorescence; scaled to maximal ATP response, vehicle zero; in the data active = activation above about 15%;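 note: untransfected CHO-K1 host cells lacking M1 receptor as counterscreen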
CHO-K1 Ca antag: M1 antagonist counterscreen hit in parental CHO-K1 cells | ATP-induced calcium, Fluo-8 fluorescence | inhibition, % at 3 µM | hit rate 0.6% among 360,000 | AID 602250;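 active = inhibition above a per-plate cutoff, the plate's mean sample inhibition plus 3 SD, cut at about 24% in these data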
M1 PAM parental: counter-screen for M1 PAMs: effect in parental CHO-K1 cells; activation, % at 3 µM; AID 602247; hit rate 0.02% among 360,000; ATP EC20, Fluo-8 calcium fluorescence; 0% at ATP EC20, 100% at ATP max;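 active = activation above the run cutoff, the mean activation of all test compounds plus 3 SD, cut at about 40% in these data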;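 note: peak over basal fluorescence ratio in a 140 s read after ATP addition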
M1 antag: blocks human M1 muscarinic receptor; CHO-K1 hM1, Fluo-8 calcium fluorescence, ACh EC80 antagonist; inhibition, % at 3 µM; hit rate 1.3% among 360,000; AID 588852;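 active = percent inhibition above its own plate's cutoff, namely the mean of that plate's compound wells plus 3 SD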;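 note: peak over basal fluorescence ratio during 140 s after agonist addition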
A number is an active result; 0 = inactive.

SMILES	M1 ag	M1 PAM	CHO-K1 Ca ag	CHO-K1 Ca antag	M1 PAM parental	M1 antag
O=C1CC(c2cccs2)CC2=C1C(c1ccccc1)n1ncnc1N2 (stereo not drawn)	0	0	0	0	0	0
CCN(CC)C(CNC(=O)CSc1nnnn1-c1c(C)cccc1C)c1ccco1 (stereo not drawn)	0	0	0	0	0	37
CN(C)CCNC(=O)c1cccc(S(=O)(=O)Nc2ccc(F)cc2)c1	0	0	0	0	0	0
Cn1c(CNC(=O)C(Cc2ccccc2)NC(=O)c2ccccc2F)cc(=O)n(C)c1=O (stereo not drawn)	0	0	0	0	0	0
CS(=O)(=O)N1CCN(c2ccccc2NC(=S)NC(=O)c2ccccc2[N+](=O)[O-])CC1	0	0	0	0	0	29
COc1ccc(Nc2ncc(C(=O)N3CCN(Cc4ccccc4)CC3)c3ccccc23)cc1	0	0	0	0	0	32
Cc1cccc(-c2ncc(CN3CCCC(CO)(Cc4ccccc4C)C3)cn2)c1 (stereo not drawn)	0	0	0	0	0	0
Nc1cc(=O)[nH]c(SCC(=O)Nc2ccc(N3CCCCC3)cc2)n1	0	0	0	0	0	0
CCN(C[C@H]1N[C@@](Cc2ccccc2)(C(=O)OC)[C@H]2C(=O)N(C)C(=O)[C@@H]12)C(C)=O	0	0	0	0	0	0
O=Cc1ccc(-c2ccccc2C(=O)O)o1	0	0	0	29.3	0	0
CCN1C(=O)c2ccccc2S(=O)(=O)c2ccc(C(=O)NC(C)C)cc21	0	0	0	0	0	0
Cc1nc2cc(NC(=O)Nc3cccc4ccccc34)ccc2n1C	0	0	0	0	0	0
CCn1c(C)c(C(C)=O)c(N2CCCCC2)nc1=S	0	0	0	0	0	0
CCc1nc2ccc(C(=O)N3CCCC(C(N)=O)C3)cn2c1N(C)Cc1ccc(OC)cc1 (stereo not drawn)	0	0	0	0	0	39
CCn1cc(C2=NOC(C(=O)Nc3cc(C)nn3-c3ccccc3)C2)c(C)n1 (stereo not drawn)	0	0	0	0	0	0
CC1CCN(CC(=O)N2c3ccccc3CCc3ccccc32)CC1	0	0	0	0	0	72
CC(=O)c1ccc(NC(=O)c2ccc(C)c(S(=O)(=O)N3CCOCC3)c2)cc1	0	0	0	0	0	0
c1ccc2c(c1)CCc1ccccc1C2=C1CCNCC1	0	0	0	0	0	100
CN1CCN(NC(=O)c2ccc(Cl)s2)CC1	0	0	0	0	0	0
Clc1cccc(COn2c(-c3ccc(Cl)cc3Cl)nc3ncccc32)c1	0	0	0	0	0	0
CCOC(=O)c1ccc(N2CCN(C(=O)c3ccccc3)CC2)c(NC(=O)c2ccco2)c1	0	0	0	0	0	0
O=C(NCCc1ccccc1)/C(=C\c1ccc([N+](=O)[O-])cc1)NC(=O)c1ccco1	0	0	0	0	0	0
CCOC(=O)CSc1nc2sc3c(c2c(=O)n1-c1ccc(OCC)cc1)CCN(C)C3	0	0	0	0	0	0
O=C(COc1ccccc1Cl)c1ccc[nH]1	0	0	0	0	0	29
O=C1/C(=C/c2ccc(O)c(O)c2)SC(=S)N1Nc1ccccc1	0	0	0	0	0	0
SMILES	M1 ag	M1 PAM	CHO-K1 Ca ag	CHO-K1 Ca antag	M1 PAM parental	M1 antag
CC1CCCN(CCOCCOc2ccc(Cl)cc2Br)C1 (stereo not drawn)	0	0	0	0	0	66
Cc1ccc(NC(=O)CN2CCN(C(=O)c3ccco3)CC2)cc1	0	0	0	0	0	0
COc1ccc2c(n1)Sc1nc3ccccc3nc1N2	48	0	25	28	0	0
CC(=O)Nc1ccc(N=Nc2ccc(O)cc2)cc1	0	0	0	0	0	0
CCN(CC)c1ccc(/C=C/C(=O)c2ccc(Br)cc2)cc1	171.0	0	111.2	72.8	0	79.0
O=C(c1ccccc1F)N1CCN(Cc2ccc3c(c2)OCO3)CC1	0	0	0	0	0	0
CC(=O)N1CCN(S(=O)(=O)c2cccc(C(=O)Nc3ccccc3N3CCCC3)c2)CC1	0	0	0	0	0	0
S=C1SCCCN1Cc1ccc(Cl)cc1	0	0	0	0	0	0
CC1=C(C(=O)N2CCOCC2)C(c2ccc(Cl)cc2)NC(=S)N1 (stereo not drawn)	0	0	19.7	0	0	0
Cc1cccc(N2CCN(CCCNC(=O)c3ccc(NC(=O)C4=CSCCO4)cc3)CC2C)c1 (stereo not drawn)	0	0	0	0	0	0
COCc1cc([C@@H]2C[C@H]3CN(c4ccccc4)C(=O)[C@]34CCCN24)ccc1OC	0	0	0	0	0	57.4
O=[N+]([O-])c1ccc(N2CCN(CCO)CC2)cc1Sc1nc2ccccc2[nH]1	0	0	0	0	0	0
O=C(Nc1ccc(N2CCN(c3ncccc3C(F)(F)F)CC2)nc1)c1cccs1	0	0	0	0	0	45.5
Cc1c(C(=O)N2CCN(S(=O)(=O)c3ccccc3F)CC2)oc2c(Cl)cccc12	16	0	0	0	0	0
CCOC(=O)C1(C(=O)OCC)NC(=O)CC1CC (stereo not drawn)	0	0	0	0	0	0
O=C(Nc1nnc(C(F)(F)F)s1)c1ccc(Br)s1	0	0	0	0	0	28
CCN(CC)CCNC(=O)c1ccc(NC(=O)c2cccc(S(=O)(=O)N3CCc4ccccc43)c2)cc1	0	0	0	0	0	100.2
CCCCCCCCCCC(C(=O)O)C1(C(=O)O)CCC(=O)O1 (stereo not drawn)	0	0	0	0	0	0
CCC1(c2ccccc2)NC(=O)N(CC(=O)N(CC(=O)Nc2ccccc2C(F)(F)F)Cc2ccco2)C1=O (stereo not drawn)	18.1	0	0	0	0	0
CC(C)(C)OC(=O)NCCCCCc1nnc(SCC(=O)Nc2cccc(Cl)c2)o1	0	0	0	0	0	36
Cc1ccc(-c2cnc(NCc3cc4c(cc3[N+](=O)[O-])OCO4)n2C)cc1C	0	0	17	0	0	0
COc1ccc(CNC(=O)C(c2ccco2)N(C(=O)CNS(=O)(=O)c2ccccc2)c2ccccc2C)cc1 (stereo not drawn)	0	0	54	0	0	0
CC(=O)Nc1c2c(nn1-c1ccc(F)cc1)CSC2	0	0	0	0	0	0
O=c1c2cc(F)ccc2sn1-c1ccccc1	0	0	19.1	0	0	0
CCOC(=O)c1ccc(N2CCN(c3ccc(F)cc3)CC2)c(NC(=O)Nc2cccc(OC)c2)c1	0	0	0	0	0	34.4
